AmpC inh detg: qHTS Inhibitors of AmpC Beta-Lactamase (assay with detergent). P00811. AmpC hydrolysis of nitrocefin, absorbance 480 nm, 0.01% Triton. Potency, µM (top dose mostly 114 µM), usual class: inhibitors. actives 0.041% (n = 370,000). AID 485294, 2010; note: nearly all actives have a fitted effect of over 25% in size
Target sequence (P00811 whole entry, looked up): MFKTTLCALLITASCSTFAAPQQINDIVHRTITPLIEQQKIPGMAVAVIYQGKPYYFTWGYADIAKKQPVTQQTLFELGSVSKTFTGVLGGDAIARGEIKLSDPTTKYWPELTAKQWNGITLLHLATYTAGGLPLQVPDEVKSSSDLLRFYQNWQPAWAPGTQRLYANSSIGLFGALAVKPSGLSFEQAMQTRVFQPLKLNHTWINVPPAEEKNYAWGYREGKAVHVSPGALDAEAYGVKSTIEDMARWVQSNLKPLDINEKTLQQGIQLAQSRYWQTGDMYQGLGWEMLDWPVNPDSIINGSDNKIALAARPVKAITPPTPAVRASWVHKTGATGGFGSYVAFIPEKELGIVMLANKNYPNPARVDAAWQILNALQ
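20 mM phosphate pH 7.0 + 0.01% (detergent screen) or 0.0001% Triton X-100; 5.3 nM AmpC reagent; cpd preinc 15 min RT; nitrocefin (800 uM stock) to start; A480 q20 s × 4 min; Activity was normalised to no-enzyme and no-compound control wells.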
Sm TGR block: qHTS Assay for the Inhibitors of Schistosoma Mansoni Peroxiredoxins; Schistosoma mansoni thioredoxin glutathione reductase (TGR), Q962Y6; actives 3% (n = 360,000); purified TGR, DTNB reduction, TNB absorbance 405 nm; Potency, µM (highest dose often 114 µM), hits mostly inhibitors; note: nearly all actives have a fitted effect of over 60% in size
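First, TGR (20 nM dispensed) and NADPH were mixed with compound. Second, a 15 min room-temperature incubation followed. Third, further NADPH and then DTNB were added to start the reaction. Finally, TNB absorbance was monitored kinetically.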
AMA1-RON2 inh: qHTS for Inhibitors of AMA1-RON; Towards Development of Antimalarial Drug Lead: Primary Screen. AID 720542, 2013. Potency, µM (highest dose often 58.2 µM), actives largely listed as inhibitors. AlphaScreen AMA1-biotinylated RON2 peptide binding. actives 0.2% (n = 360,000); note: nearly all actives have a fitted effect of over 45% in size
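AMA1 (3D7) with his tag at 25 nM final met compounds first, then biotinylated RON2 peptide at 25 nM; detection used donor plus acceptor beads, 10 µg/mL apiece, read by AlphaScreen after 30 min at room temperature.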
FMDV antiviral: High Throughput Screening for Foot and Mouth Disease Virus Antivirals; FMDV antiviral cell-based qHTS; Potency, µM (top dose mostly 57.9 µM), hits mostly inhibitors; actives 1.2% (n = 410,000); calls by dose curve; tested in HEK293T cells; note: read-out not given here; nearly all actives have a fitted effect of over 45% in size
AmpC inh no detg: qHTS Inhibitors of AmpC Beta-Lactamase (assay without detergent). Potency, µM (highest dose often 57.1 µM), actives largely listed as inhibitors. actives 0.52% (n = 330,000). AmpC nitrocefin hydrolysis, absorbance 480 nm, 0.0001% Triton. P00811; note: nearly all actives have a fitted effect of over 20% in size
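20 mM phosphate pH 7.0 + 0.01% (detergent screen) or 0.0001% Triton X-100; 5.3 nM AmpC reagent; cpd preinc 15 min RT; nitrocefin (800 uM stock) to start; A480 q20 s × 4 min; Activity was normalised to no-enzyme and no-compound control wells.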
Of the large screens only hits and unclear results are named; the others gave an inactive call; ! = not confirmed by another sample. Only some compounds are listed: those with a hit (about 4.1% of all), similar ones and a draw of the others. Unless noted, calls come from the whole dose curve; as a rule, active = well fitted curve in the direction sought with a large enough effect; inconclusive = small, poorly fitted or top-dose-only effect, or another doubt; inactive = no such curve, though single readings can be large; an effect the other way counts as inactive or inconclusive.

COc1ccc2c(c1)-c1c(sn(-c3ccc(OC)c(OC)c3)c1=S)C(C)(C)N2	AmpC inh detg inconclusive, AMA1-RON2 inh inconclusive
CN(C)C(=O)c1c([N+](=O)[O-])ncn1C	none
O=C(NC(=S)NCCc1ccccc1)c1ccccc1F	Sm TGR block 39.8µM
Cc1ncc2c(c1CNS(=O)(=O)N(C)C)CCN(C(=O)/C=C/c1cccc(F)c1)C2	none (no result: AmpC inh detg, Sm TGR block, AMA1-RON2 inh, AmpC inh no detg)
C/C(=N/Nc1ccc(C)cc1)C1(C)N(O)C(C)(C)C(c2ccco2)=[N+]1[O-] (centres undefined)	Sm TGR block 10µM
Cc1c(-c2ccc(Cl)cc2)c(=O)oc2ccc(OC(=O)N3CCOCC3)cc12	none (no result: AMA1-RON2 inh, AmpC inh no detg)
CCc1nnc(NC(=O)c2nc(S(=O)(=O)Cc3cccc(C)c3)ncc2Cl)s1	Sm TGR block 16µM, FMDV antiviral 4.5µM
CCN1C(=O)/C(=C/c2nc3ccccc3c(=O)n2-c2ccccc2)c2ccccc21	FMDV antiviral 25.1µM
Cc1ccc(CNc2ccc(-c3nc(-c4ccco4)no3)cc2[N+](=O)[O-])cc1	none (no result: AMA1-RON2 inh, AmpC inh no detg)
O=C(c1ccc(Br)o1)N1CCCc2ccccc21	none
CC(=O)OCCCNc1cc(Sc2ccc(Cl)cc2)c2nonc2c1[N+](=O)[O-]	Sm TGR block 3.16µM, FMDV antiviral 31.6µM
CCN(CC)CCCNC(=O)CN1N=C(c2ccccc2)CCC1=O	none (no result: AMA1-RON2 inh, AmpC inh no detg)
COc1cccc(C2NC(=O)NC(O)(C(F)(F)F)C2C(=O)c2cccnc2)c1OC (centres undefined)	Sm TGR block 22.4µM
NCCSC1CC(=O)N(c2ccc(Cl)c(Cl)c2)C1=O (centres undefined)	Sm TGR block 63.1µM
CC(=O)Nc1ccc(NC(=O)COC(=O)c2c(C)nn(-c3ccccc3)c2C)cc1	none
COc1ccc(C2C=C(c3ccccc3)Nc3nc(NC(=O)c4cccc([N+](=O)[O-])c4)nn32)cc1 (centres undefined)	none (no result: AMA1-RON2 inh, AmpC inh no detg)
O=C(NC(=S)Nc1ccccc1N1CCCC1)c1ccco1	Sm TGR block inconclusive
CN(C)CC(CCC(CN(C)C)C(=O)c1ccccc1)C(=O)c1ccccc1 (centres undefined)	Sm TGR block 2µM, FMDV antiviral 28µM
CC(C)C(=O)Nc1ccc(N2CCCC2)cc1	Sm TGR block 35.5µM
O=[N+]([O-])c1ccc(N/N=C/c2cccc(O)c2O)cc1	AmpC inh no detg 18µM
O=C1/C(=C/N(C(=O)c2ccco2)c2ccc(Cl)cc2)Sc2ccccc21	Sm TGR block 40µM, FMDV antiviral inconclusive
Cc1ccc(NC2=NCC(=O)N2C2CCCC2)c(C)c1	Sm TGR block 22µM
O=C(O)c1ccccc1/C=N/NC(=O)c1cc(-c2ccco2)nc2ccccc12	Sm TGR block 3.2µM
CCCCN(CCCC)CCn1cnc2c([nH]c3ccc(OC)cc32)c1=O	AmpC inh detg inconclusive, AmpC inh no detg 20µM
C#CCOCCOCCOCCNc1nc(N2CCN(C(=O)[C@H](Cc3ccc(O)cc3)n3cc(CCO)nn3)CC2)nc(N2CCN(C(=O)[C@H](Cc3ccc(O)cc3)n3cc(CCO)nn3)CC2)n1	Sm TGR block 40µM (no result: AMA1-RON2 inh, FMDV antiviral)
COc1ccccc1C(=O)NC(=S)Nc1cccnc1Cl	none
CC(C)Cc1ccc(C(C)C(=O)Nc2ccccc2O)cc1 (centres undefined)	FMDV antiviral inconclusive, AmpC inh no detg 3.98µM
O=C(NC(=S)N1CCCc2ccccc21)c1ccco1	Sm TGR block 28.2µM
COc1ccccc1CN1CCNC(=O)C1=O	none (no result: AMA1-RON2 inh, AmpC inh no detg)
Cc1cc(C)n(-c2ccc(C(=O)Nc3ccc(C)c(S(=O)(=O)N4CCOCC4)c3)cc2)n1	FMDV antiviral 14µM
CC(=O)OC1C[C@@]2(C)C(c3ccoc3)C[C@H]3O[C@@]32[C@@]2(C)C(=O)C(O)=C3C(C)(C)C(=O)C=C[C@]3(C)C12 (some centres undefined)	FMDV antiviral 7.94µM (no result: AmpC inh detg, Sm TGR block, AMA1-RON2 inh, AmpC inh no detg)
Cc1ccc(CNC(=O)c2c(Nc3ccccc3C)sc(C(=O)c3ccc(F)cc3)c2N)cc1	none (no result: AMA1-RON2 inh, AmpC inh no detg)
CCOC(=O)c1c(C)c(-c2ccccc2)n(CC(=O)NCc2ccccc2)c1C	none (no result: AMA1-RON2 inh, AmpC inh no detg)
Cc1ccc(C)c(NC2=NCC(=O)N2C2CCCCC2)c1	none
Cc1cccc(N2C(N)=C(C#N)C(C#N)(C#N)C2c2ccccc2)c1 (centres undefined)	FMDV antiviral 39.8µM (no result: AmpC inh no detg)

Assay outcomes: PubChem BioAssay, National Center for Advancing Translational Sciences (NCATS)
